What was measured:
[1] = target: T1, Aspartate--tRNA(Asp/Asn) ligase (Mycobacterium tuberculosis (strain ATCC 25618 / H37Rv)) (UniProt P9WFW3); assay: Assay for Asp RNA synthetase-1 from Mycobacterium tuberculosis; assay type: functional; set-up: scale not given: direction of the effect not stated beside the values; conditions: 30 µM; note: in the data most compounds retested in dose-response had high values
T1 sequence (whole entry): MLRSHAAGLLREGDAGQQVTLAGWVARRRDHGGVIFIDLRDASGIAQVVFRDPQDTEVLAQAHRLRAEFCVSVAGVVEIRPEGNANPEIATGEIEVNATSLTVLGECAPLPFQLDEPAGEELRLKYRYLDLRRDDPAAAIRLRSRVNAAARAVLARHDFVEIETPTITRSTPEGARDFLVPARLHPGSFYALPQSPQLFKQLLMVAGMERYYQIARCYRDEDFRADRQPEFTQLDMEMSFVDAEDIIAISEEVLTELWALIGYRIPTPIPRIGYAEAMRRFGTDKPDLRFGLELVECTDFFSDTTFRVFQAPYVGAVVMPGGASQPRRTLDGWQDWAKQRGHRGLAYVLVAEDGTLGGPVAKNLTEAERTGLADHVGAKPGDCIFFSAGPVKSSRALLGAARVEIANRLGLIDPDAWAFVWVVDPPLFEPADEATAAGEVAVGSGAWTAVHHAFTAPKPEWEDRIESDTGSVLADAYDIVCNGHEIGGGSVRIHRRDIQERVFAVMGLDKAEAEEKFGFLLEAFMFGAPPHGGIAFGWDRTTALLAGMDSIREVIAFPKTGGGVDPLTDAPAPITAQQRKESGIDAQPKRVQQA

[2] = target: Shiga toxin 2 (Escherichia coli O157:H7) (UniProt P09385+P09386); assay: E. coli 0.157:H7 Shiga Toxin SOP - stx2 screening assay; assay type: functional; set-up: scale not given: direction of the effect not stated beside the values; conditions: 30 µM

With `O=C([C@H]1C[C@H]2OCC[C@H]2N(C(=O)C2CCOCC2)C1)N1CCCCO1` as the molecule, how does the Percent Effect [1] read?
The Percent Effect was 0.757%.

And the Percent Effect [2]?
Its Percent Effect is -26.6%.

With `O=C(NS(=O)(=O)c1ccc2c(c1)OCCO2)c1ccc(Br)cc1F` as the molecule, how does the Percent Effect [1] read?
Its Percent Effect is 1.56%.

What about the Percent Effect [2] of the same molecule?
The Percent Effect was 8.44%.

With `CCc1ccc(C(=O)N2CCN(CC(C)O)CC2)o1` (stereo unspecified) as the molecule, how does the Percent Effect [1] read?
Its Percent Effect is 0.745%.

What about the Percent Effect [2] of the same molecule?
Its Percent Effect is 5.26%.

How did the Percent Effect [1] turn out when `Cc1cc2c(=O)n3c(nc2s1)CCN(C(=O)c1scnc1C)CC3` was run?
Its Percent Effect is -1.56%.

What about the Percent Effect [2] of the same molecule?
Its Percent Effect is 0.428%.

For `COc1ccc(CN2CCn3c(CNS(C)(=O)=O)nnc3C2)cc1`, which Percent Effect [1] is on record?
The Percent Effect was 1.39%.

What about the Percent Effect [2] of the same molecule?
The Percent Effect was -6.04%.

Which Percent Effect [1] does the source give for `CC(=O)c1cccc(OCCCC(=O)N(C)CCc2ccncc2)c1` here?
The Percent Effect was -0.591%.

And the Percent Effect [2]?
Its Percent Effect is -45.6%.

With `Fc1ccc2c(c1)C(NCc1nnc3n1CCCCC3)CCCO2` (stereo unspecified) as the molecule, how does the Percent Effect [1] read?
Its Percent Effect is -3.62%.

What about the Percent Effect [2] of the same molecule?
Its Percent Effect is -12.2%.

How did the Percent Effect [1] turn out when `COc1cccn(CC(=O)N(C)Cc2ccoc2)c1=O` was run?
The Percent Effect was -1.64%.

And the Percent Effect [2]?
The Percent Effect was 5.29%.

`N#Cc1cccc(S(=O)(=O)N2CCCCC2CCN2CCCC2=O)c1` (stereo unspecified) was tested. Which Percent Effect [1] did it give?
Its Percent Effect is -2.87%.

What about the Percent Effect [2] of the same molecule?
Its Percent Effect is -20.4%.

What does the source list for `CCn1cnnc1CNC(=O)N1CCC(Cc2cccnc2)CC1`?
Percent Effect [1]: -1.93%; Percent Effect [2]: 2.96%

With `CCn1cnnc1CNC(=O)NC(C)c1cccs1` (stereo unspecified) as the molecule, how does the Percent Effect [1] read?
Its Percent Effect is 0.243%.

What about the Percent Effect [2] of the same molecule?
The Percent Effect was -10.2%.

How did the Percent Effect [1] turn out when `CCc1noc(CN2CCCN(C(N)=O)CC2)n1` was run?
Its Percent Effect is -1.28%.

What about the Percent Effect [2] of the same molecule?
Its Percent Effect is 5.08%.

`CC(C)(C)c1nc(CN2CCC(c3nc4cc(Cl)ccc4o3)CC2)no1` was tested. Which Percent Effect [1] did it give?
Its Percent Effect is -2.4%.

And the Percent Effect [2]?
The Percent Effect was -14.9%.

With `Cc1nnc(NCC2(c3ccccc3)CC2)c(C#N)c1C` as the molecule, how does the Percent Effect [1] read?
The Percent Effect was 1.73%.

And the Percent Effect [2]?
The Percent Effect was 15.4%.

How did the Percent Effect [1] turn out when `COCCOc1ccc(NC(=O)C2CCC2)cn1` was run?
The Percent Effect was -1.46%.

And the Percent Effect [2]?
The Percent Effect was -10.4%.

Which Percent Effect [1] does the source give for `CN(C)C(=O)CN1CCC2(CCN(Cc3nccs3)CC2)C1=O` here?
The Percent Effect was 7.45%.

What about the Percent Effect [2] of the same molecule?
Its Percent Effect is -16.7%.

How did the Percent Effect [1] turn out when `CC(C)Oc1ncccc1CNC(=O)c1cc[nH]n1` was run?
The Percent Effect was -1.4%.

And the Percent Effect [2]?
The Percent Effect was 18.4%.

How did the Percent Effect [1] turn out when `c1csc(CN2CCOCC3(CCN(C4CCOCC4)C3)C2)n1` (stereo unspecified) was run?
Its Percent Effect is 9.2%.

What about the Percent Effect [2] of the same molecule?
The Percent Effect was -7.95%.

Reference: ChEMBL document CHEMBL3988442, “University of Dundee, Small-Polar-MMV Screening Library” (2021)
